These results are taken from PubChem BioAssay (Tox21).

Unmarked numbers belong to inactive results. Inconclusive results are not listed. The source made the active and inactive calls. Unless noted, the call rests on the fitted dose curve; in most records, active means well fitted curve in the direction sought with a large enough effect in the repeat runs; inconclusive means weak or mixed curves; inactive means no such curve, though single readings can be large; an effect the other way counts as inactive or inconclusive.

Assay [1] is described as follows: A CellTox Green Cytotoxicity Assay to monitor cytotoxicity in HepG2 cells - 8 hour (AID 1224890). Further: nearly all actives have a fitted effect of over 45% in size. Summed up: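 Fluorescent DNA-binding dye, 600 HepG2 cells/well, 5 h preincubation then compound in DMSO; same plates read at 0–40 h, 37 C.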
A short description of assay [2]: qHTS assay to identify small molecule HDAC inhibitors (AID 1259364). Further: potency means the concentration at half of the fitted maximal effect.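 Further: wild-type HCT-116 cells with endogenous class I/II HDAC activity; nearly all actives have a fitted effect of over 45% in size.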 Summed up:
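After a 2 hr compound incubation (37C, 5% CO2), HCT-116 cells seeded at 1,500/well the day before received HDAC-Glo reagent; signal read as luminescence after 30 min at room temperature.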

The nature of assay [3]: qHTS assay to identify small molecule HDAC inhibitors - cell viability counter screen (AID 1259365). Further: series mostly up to about 92 µM; nearly all actives have a fitted effect of over 50% in size. Summed up:
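Wild-type HCT-116 cells, 1,500/well, cultured overnight, then compound-treated 2 h at 37 C. Viability measured as ATP luminescence with CellTiter-Glo after 30 min at room temperature.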

Assay [4] can be described thus: qHTS assay to identify small molecule agonists of the sonic hedgehog signaling (Shh) pathway - cell viability counter screen (AID 1259366). Further: nearly all actives have a fitted effect of over 50% in size. Summed up: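 NIH/3T3-derived Gli1-Luc reporter cells, 2,000 per well, received compound after 4 h and were treated about 23 h at 37C. Viability measured in the same wells by CellTiter-Fluor fluorescence after 1 h.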
Assay [5] is described as follows: qHTS assay to identify small molecule agonists of the sonic hedgehog signaling (Shh) pathway (AID 1259368; calls by dose curve;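 further: NIH/3T3-derived 3T3Gli1-Luc cells carrying a stable Gli1-driven firefly luciferase reporter; series mostly up to about 92 µM; nearly all actives have a fitted effect of over 15% in size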). Summed up:
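Stable NIH/3T3 Gli1-Luc reporter clone; 24 hr cpd exposure after a 4 hr settling period; luminescence endpoint.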

Assay [6] in a line: qHTS assay to identify small molecule antagonists of the sonic hedgehog signaling (Shh) pathway (AID 1259369; calls by dose curve; further: nearly all actives have a fitted effect of over 45% in size; further: potency means the concentration at half of the fitted maximal effect). In outline: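 Gli1 transcriptional reporter (firefly Luc) in NIH/3T3 background, conditioned-medium activated. 24hr exposure, luminescence endpoint.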
Assay [7] in a line: qHTS assay to identify small molecule agonists of the androgen receptor (AR) signaling pathway in the presence of an antagonist - cell viability counter screen (AID 1259379).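 Further: MDA-kb2 human breast cancer cells carrying an MMTV luciferase reporter; series mostly up to about 92 µM; nearly all actives have a fitted effect of over 25% in size.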 Summed up:
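Counter screen for cell viability run in parallel with the AR agonist-mode luciferase assay. MDA-kb2 cells were co-treated with nilutamide (3.0uM final) and compounds, then incubated 16 hr at 37C, and CellTiter-Fluor fluorescence was measured.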

Assay [8] can be described thus: qHTS assay to identify small molecule agonists of the estrogen receptor beta (ER-beta) signaling pathway - cell viability counter screen (AID 1259380). Further: nearly all actives have a fitted effect of over 30% in size. Further: potency means the concentration at half of the fitted maximal effect. Summed up:
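In this qHTS counter screen, HEK293T cells carrying an ER-beta/UAS beta-lactamase reporter, grown in 2% charcoal-stripped FBS, received compound for 16 hr; ATP-based CellTiter-Glo luminescence was then read after 30 min at room temperature.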

Assay [9] is described as follows: qHTS assay to identify small molecule antagonists of the estrogen receptor beta (ER-beta) signaling pathway - cell viability counter screen (AID 1259382). Further: series mostly up to about 92 µM; nearly all actives have a fitted effect of over 55% in size. In outline:
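HEK293T ER-beta-UAS-bla, 2% charcoal-stripped FBS; compounds + 1nM E2 16 hr 37C; CellTiter-Glo luminescence, 30 min RT.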

A short description of assay [10]: qHTS assay to identify small molecule agonists or antagonists of the thyroid stimulating hormone receptor (TSHR) signaling pathway - wild type cell line counter screen (AID 1259384; calls by dose curve). Summed up:
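Wild-type HEK293 cells were plated 18 h at 37 C/5% CO2, pin-dosed with compound plus Ro20-1724 medium, held 30 min at room temperature, then given cAMP-d2 and anti-cAMP-cryptate; fluorescence was read after 1 h. Fifteen concentrations, triplicate.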

A short description of assay [11]: qHTS assay to identify small molecule antagonists of the androgen receptor (AR) signaling pathway using the MDA cell line in the presence of 0.5 nM R1881 - cell viability counter screen (AID 1259242). Further: nearly all actives have a fitted effect of over 45% in size. In outline:
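Human breast carcinoma MDA-kb2 cells, cultured without CO2, receive compounds alongside 0.5 nM (final) R1881 agonist. After 16 hr at 37C, viability is taken as live-cell protease signal.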

Assay [12] deals with Estrogen receptor beta (Homo sapiens) (UniProt Q92731). Kind of assay: qHTS assay to identify small molecule agonists of the estrogen receptor beta (ER-beta) signaling pathway (AID 1259377; active means well fitted activation curve with a large enough effect in the signal ratio in the repeat runs, not every such curve was filed as active; the % refers to the signal ratio). Summed up:
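ER-beta-UAS-bla HEK293T cells in medium with 2% charcoal-stripped FBS were exposed to compounds for 16 h at 37C. Beta-lactamase reporter activity was read as fluorescence after 2 h with LiveBLAzer B/G FRET substrate at room temperature.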

The target is the same in assay [13]. Kind of assay: qHTS assay to identify small molecule antagonists of the estrogen receptor beta (ER-beta) signaling pathway (AID 1259378; active means well fitted inhibition curve with a large enough effect in the signal ratio in the repeat runs, not every such curve was filed as active; the % refers to the signal ratio). In outline: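 ER-beta-UAS-bla HEK293T (GripTite) cells in 2% charcoal-stripped FBS medium were preincubated 6 hr at 37C, dosed with compound, then stimulated with 1 nM E2 (final) for 16 hr; beta-lactamase reporter read by B/G FRET fluorescence after 2 hr substrate loading.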

The nature of assay [14]: qHTS assay to identify small molecule antagonists of the sonic hedgehog signaling (Shh) pathway - cell viability counter screen (AID 1259367). Further: nearly all actives have a fitted effect of over 55% in size. In outline:
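Conditioned medium drove Shh signaling in 3T3 Gli1-Luc cells exposed to compounds at 37C and 5% CO2. Viability was determined from CellTiter-Fluor fluorescence, with reagent incubated 1 hr after 23 hr of treatment.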

Assay [15] concerns the target Estrogen receptor (Homo sapiens) (UniProt P03372). Kind of assay: qHTS assay to identify small molecule agonists of the estrogen receptor alpha (ER-alpha) signaling pathway in the presence of an antagonist (AID 1259383; calls by dose curve; further: top concentration of the series differs between compounds; nearly all actives have a fitted effect of over 15% in size). Summed up: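 ER-alpha agonism measured under antagonist challenge: 10.0nM ICI-182,780 (final) plus compound, 15 concentrations, 22hr, VM7Luc4E2 ERE-luciferase cells. Read by luminescence.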

A short description of assay [16]: qHTS assay to identify small molecule antagonists of the estrogen receptor alpha (ER-alpha) signaling pathway using the BG1 cell line in the presence of 0.1 nM 17-beta-estradiol - cell viability counter screen (AID 1259241). Further: nearly all actives have a fitted effect of over 40% in size. In outline:
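VM7Luc4E2 cells (endogenous full-length ER-alpha, 4xERE-luciferase), cultured 5 days in charcoal-stripped serum, exposed to compounds with 0.1 nM 17beta-estradiol (final) for 22 hr at 37C. Viability read in same wells as live-cell protease fluorescence after 30 min.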

The target of assay [17] is Androgen receptor (Homo sapiens) (UniProt P10275). Kind of assay: qHTS assay to identify small molecule antagonists of the androgen receptor (AR) signaling pathway using the MDA cell line in the presence of 0.5 nM R1881 (AID 1259243). Further: nearly all actives have a fitted effect of over 50% in size. In outline:
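Cells: MDA-kb2 (MMTV-luc). Stimulus: 0.5 nM R1881. Time: 16 hr, 37C, no CO2. Detection: ONE-Glo luminescence after 30 min at RT.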

Assay [18] in a line: qHTS assay to identify small molecule phospholipidosis (PLD) inducers (AID 1259344; active means well fitted curve in the direction sought with a large enough effect; an effect the other way counts as inactive or inconclusive). In outline: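 After 4 h attachment on collagen I, HepG2 cells were dosed with compound alongside LipidTOX Red, kept 24 h at 37 C, fixed, and imaged for lamellar phospholipid pits.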
Assay [19] concerns the target Androgen receptor (Homo sapiens) (UniProt P10275). Kind of assay: qHTS assay to identify small molecule agonists of the androgen receptor (AR) signaling pathway in the presence of an antagonist (AID 1259381; calls by dose curve; further: nearly all actives have a fitted effect of over 15% in size). In outline: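 AR antagonist background: nilutamide 3.0uM final. Cell line: MDA-kb2, MMTV-driven luciferase, responsive to both AR and GR. Exposure 16hr, 37C, no CO2; ONE-Glo luminescence.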

For assay [20], the target named is Estrogen receptor (Homo sapiens) (UniProt P03372). Kind of assay: qHTS assay to identify small molecule antagonists of the estrogen receptor alpha (ER-alpha) signaling pathway using the BG1 cell line in the presence of 0.1 nM 17-beta-estradiol (AID 1259244). Further: nearly all actives have a fitted effect of over 50% in size. In outline: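 Seeding of stripped-serum-adapted VM7Luc4E2 cells, 24 h attachment, compound transfer, then 0.1 nM final 17beta-estradiol; after 22 h incubation, ONE-Glo reagent and luminescence reading.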
Sequence of Estrogen receptor (Homo sapiens) (P03372 whole entry, looked up): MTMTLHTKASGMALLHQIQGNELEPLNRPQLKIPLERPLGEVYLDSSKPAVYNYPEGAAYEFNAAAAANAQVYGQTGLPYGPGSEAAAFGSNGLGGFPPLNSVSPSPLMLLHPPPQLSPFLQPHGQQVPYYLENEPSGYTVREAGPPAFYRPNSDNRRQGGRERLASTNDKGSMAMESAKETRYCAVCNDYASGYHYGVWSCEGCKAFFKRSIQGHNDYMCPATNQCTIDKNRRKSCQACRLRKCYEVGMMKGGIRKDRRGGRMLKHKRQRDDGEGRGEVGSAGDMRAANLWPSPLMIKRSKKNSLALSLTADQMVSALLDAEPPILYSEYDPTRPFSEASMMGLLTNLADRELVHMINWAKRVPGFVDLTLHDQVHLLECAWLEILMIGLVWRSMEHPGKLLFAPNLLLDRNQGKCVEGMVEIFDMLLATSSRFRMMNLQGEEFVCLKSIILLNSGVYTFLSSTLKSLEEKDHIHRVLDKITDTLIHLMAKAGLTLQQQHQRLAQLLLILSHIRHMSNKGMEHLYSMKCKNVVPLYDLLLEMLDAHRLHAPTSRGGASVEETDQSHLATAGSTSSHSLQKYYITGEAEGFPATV

Sequence of Estrogen receptor beta (Homo sapiens) (Q92731 whole entry, looked up): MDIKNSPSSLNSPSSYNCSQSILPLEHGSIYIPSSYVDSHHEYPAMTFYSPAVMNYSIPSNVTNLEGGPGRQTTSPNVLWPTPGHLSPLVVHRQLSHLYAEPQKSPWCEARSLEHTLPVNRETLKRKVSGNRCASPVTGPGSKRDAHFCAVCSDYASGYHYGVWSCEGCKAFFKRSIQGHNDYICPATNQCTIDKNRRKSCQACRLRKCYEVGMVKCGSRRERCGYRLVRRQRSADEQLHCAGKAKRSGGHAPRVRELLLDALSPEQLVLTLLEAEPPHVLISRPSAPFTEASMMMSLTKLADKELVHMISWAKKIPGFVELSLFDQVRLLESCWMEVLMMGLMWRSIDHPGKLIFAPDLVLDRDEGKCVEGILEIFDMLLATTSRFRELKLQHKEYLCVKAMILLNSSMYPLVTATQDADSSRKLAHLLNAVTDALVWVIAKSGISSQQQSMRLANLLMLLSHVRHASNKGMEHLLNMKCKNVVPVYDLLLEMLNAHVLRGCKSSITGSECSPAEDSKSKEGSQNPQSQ
Sequence of Androgen receptor (Homo sapiens) (P10275 whole entry, looked up): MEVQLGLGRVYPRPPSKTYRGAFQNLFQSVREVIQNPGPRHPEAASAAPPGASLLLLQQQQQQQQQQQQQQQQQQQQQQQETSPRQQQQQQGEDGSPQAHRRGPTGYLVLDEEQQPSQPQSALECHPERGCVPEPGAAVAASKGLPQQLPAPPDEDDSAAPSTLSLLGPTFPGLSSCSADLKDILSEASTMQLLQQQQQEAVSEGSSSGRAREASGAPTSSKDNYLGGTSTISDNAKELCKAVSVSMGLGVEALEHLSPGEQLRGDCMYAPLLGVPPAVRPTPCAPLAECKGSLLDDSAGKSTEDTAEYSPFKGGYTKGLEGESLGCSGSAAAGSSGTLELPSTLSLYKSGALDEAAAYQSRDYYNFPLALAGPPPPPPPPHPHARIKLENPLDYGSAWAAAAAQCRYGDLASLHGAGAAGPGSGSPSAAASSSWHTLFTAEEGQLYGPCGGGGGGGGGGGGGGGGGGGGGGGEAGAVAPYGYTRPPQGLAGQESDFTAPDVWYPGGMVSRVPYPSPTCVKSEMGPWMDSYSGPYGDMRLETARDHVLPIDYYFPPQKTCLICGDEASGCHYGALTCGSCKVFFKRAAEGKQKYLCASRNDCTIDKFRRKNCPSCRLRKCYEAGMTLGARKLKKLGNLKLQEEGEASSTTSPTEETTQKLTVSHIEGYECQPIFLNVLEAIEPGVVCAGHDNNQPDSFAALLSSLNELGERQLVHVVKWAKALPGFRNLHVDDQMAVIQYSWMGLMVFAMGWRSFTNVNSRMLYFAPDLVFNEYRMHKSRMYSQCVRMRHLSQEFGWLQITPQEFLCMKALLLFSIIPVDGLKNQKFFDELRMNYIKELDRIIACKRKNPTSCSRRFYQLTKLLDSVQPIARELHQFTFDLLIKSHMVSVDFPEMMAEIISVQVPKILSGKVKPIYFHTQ

Regarding `CC(C)=CCCC(C)CCOC=O` (stereo unspecified), the Potency result in assay [1], in [2], in assay [4], in assay [5], in assay [7] and in [8] was “inactive” throughout. Moreover, the compound was classed as inactive in [3], in [9] and in assay [10]. The Potency in assay [6] is 34.4 µM (active).
For `Cc1ccc([N+](=O)[O-])c(N)c1`, the Potency result in assay [1], in assay [2], in assay [5], in assay [13] and in assay [8] was “inactive” in each case. Further, the result in assay [11], in assay [3], in assay [12], in assay [9] and in assay [10] was inactive. Further, the Potency in assay [6] was 18.9 µM (active).
For the compound `COc1nc(C)nc(NC(=O)NS(=O)(=O)c2ccccc2OCCCl)n1`, the Potency result in assay [1], in [2], in assay [4], in [14], in assay [5] and in assay [6] was “inactive” throughout. For the same compound, the Potency entry in [7] and in assay [15] was “inactive” throughout. Also, the call in [3] was inactive.
On to `CCN(CC)C(=O)N(CC)CC`, for which the Potency result in assay [1], in [2], in [4], in assay [14], in assay [6] and in assay [7] was “inactive” each time. Besides, the Potency result in [8] was “inactive”. Moreover, the compound was classed as inactive in [3] and in assay [9].
Turning to `C1CCOC1`, the Potency entry in assay [1], in assay [2], in [4], in assay [14], in assay [6] and in assay [7] was “inactive” in each case. The Potency result in assay [8] was “inactive”. In addition, the outcome in assay [11], in [3], in assay [9] and in assay [10] was inactive.
Turning to `CCCCCOc1ccc(C2SC(=O)NC2=O)cc1OCC` (stereo unspecified), the Potency entry in assay [16], in assay [17], in assay [2], in assay [4], in assay [14] and in [5] was “inactive” each time. Moreover, the Potency result in [6], in assay [7], in assay [19] and in assay [15] was “inactive” each time. The result in assay [11], in [18], in [3], in [12] and in assay [10] was inactive. Also, the Potency in assay [8] was 29.8 µM (active).
As to `CC1=NN(c2cc(Cl)c(S(=O)(=O)O)cc2Cl)C(=O)C1N=Nc1ccc(S(=O)(=O)O)cc1` (stereo unspecified), the Potency entry in assay [1], in assay [6] and in assay [8] was “inactive” each time. The Potency in assay [2] is 27.3 µM (active). For the same compound, the result in [3], in assay [9] and in assay [10] was inactive.
Turning to `CCCCNc1cc(C(=O)O)cc(S(N)(=O)=O)c1Oc1ccccc1`, the Potency result in [16], in assay [2], in assay [4], in assay [14], in assay [6] and in [7] was “inactive” each time. Moreover, the outcome in [11], in [18], in [3] and in assay [10] was inactive.
As for `CCCCNc1ccc(C(=O)OCCN(CC)CC)cc1`, the Potency result in [1], in [20], in assay [2], in assay [4], in assay [13] and in [7] was “inactive” each time. Besides, the Potency entry in assay [15] is “inactive”. Further, the result in [11], in assay [3], in [12], in [9] and in assay [10] was inactive.
For the compound `CC/C=C\CCOC(=O)CCCCC`, the Potency result in assay [16], in [20], in assay [2], in assay [4], in [14] and in [5] was “inactive” in each case. For the same compound, the Potency entry in assay [6], in [7], in assay [8] and in [15] was “inactive” in each case. Besides, the result in assay [11], in [3], in assay [9] and in [10] was inactive.
Take `COC(=O)N[C@H](C(=O)N[C@@H](Cc1ccccc1)[C@@H](O)CN(Cc1ccc(-c2ccccn2)cc1)NC(=O)[C@@H](NC(=O)OC)C(C)(C)C)C(C)(C)C`: the Potency result in [16], in assay [2], in [5], in [13], in assay [7] and in assay [8] was “inactive” in each case. Besides, the Potency entry in assay [15] is “inactive”. In addition, the outcome in assay [11], in [3], in assay [12], in assay [9] and in assay [10] was inactive.
